Data as given in PubChem BioAssay (NCI).
This is part of a sample that, as a whole, favours compounds with a hit. Of some 83,000 tested, about 20% had one in any assay.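 Note: values are percent growth. 100 is the growth of untreated cells, values between 100 and 0 indicate rising inhibition; between -100 and 0 indicates cell death.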 Values without a mark were called inactive. Calls of active or inactive are those of the source. How the source made its calls: active means growth percent below 10; inactive means the rest.

Assays:
Assay in all cases: NCI-60 one-dose screen, 48 h (100 = growth as untreated, 0 = no growth, -100 = all killed)
Details in all cases: 10 µM unless noted
[1] = system: NCI-H23 lung
[2] = system: NCI-H226 lung
[3] = system: NCI-H322M lung
[4] = system: HOP-62 NSCLC
[5] = system: NCI-H460 lung
[6] = system: HOP-92 NSCLC
[7] = system: NCI-H522 lung
[8] = system: A549/ATCC NSCLC
[9] = system: 786-0 renal
[10] = system: COLO 205 colon

Compound | growth [1] | growth [2] | growth [3] | growth [4] | growth [5] | growth [6] | growth [7] | growth [8] | growth [9] | growth [10]
CCN1C(=O)N(CC)C2C1NN=C1SCC(=O)N12 (stereo not given) | 96.1% | 91.6% | 103% | 100% | 103% | 114% | 77.5% | 102% | 95.8% | 44.7%
O=C1/C(=C/c2ccc(Br)cc2)COc2ccc(O)c(O)c21 | 18.3% | 71% | 30.7% | -24.5% (active) | 12% | -33.4% (active) | -70.4% (active) | 20.6% | -70.4% (active) | 15.4%
Cn1cc(C(=O)c2nc(-c3c[nH]c4ccc(Br)cc34)no2)c2cc(Br)ccc21 | 83% | 102% | 73.4% | 78.4% | 12.5% | 83.9% | 84.2% | 32.1% | 99.4% | 93.3%
Cc1ccc(C)n1/C=C/n1c(C)ccc1C | 94.7% | 99% | 103% | 114% | 110% | 75% | 83.8% | 95.5% | 107% | 96.9%
N#C/C(=C\c1ccc(Cl)cc1Cl)C(=O)Nc1ncc(Cc2ccc(Cl)c(Cl)c2)s1 | 91.8% | 93.4% | 76.4% | 82.9% | 101% | 70.7% | 79.1% | 89.3% | 93.2% | 112%
O=c1[nH]c(-c2ccc(Cl)cc2)cn1-c1ccc(-n2cc(-c3ccc(Cl)cc3)[nH]c2=O)cc1 | 95.9% | 91.1% | 115% | 99.8% | 115% | 99.1% | 112% | 93.4% | 96.4% | 111%
COc1cc(-c2nc(SCCC(C)C)nc(N3CCOCC3)c2C#N)cc(OC)c1OC | 74.2% | 106% | 91.2% | 28.6% | 12.2% | 81.9% | 65.8% | 22.4% | 66% | 63.8%
NC(=S)N/N=C/c1cn(-c2ccccc2)nc1-c1cc2ccccc2oc1=O | 78.2% | 81.3% | 89.2% | 72.3% | 21% | 79.7% | 36.5% | 46.4% | 62.4% | 46.4%
COc1cccc(Nc2ccnc3[nH]c4ccc([N+](=O)[O-])cc4c23)c1 | 64.5% | 48.7% | 84.3% | 34.6% | 30.7% | 31.5% | 30.4% | 37% | 25.7% | 51.7%
C/C(=C(/c1ccc(Cl)cc1)c1ccc(OCCCN(C)C)cc1)c1ccc(Cl)cc1 | 91.2% | 108% | 85.9% | 115% | 72.7% | 74.4% | 99.7% | 68.1% | 86.8% | 48.9%
CC12CCC(/C(=C/NNc3ccc([N+](=O)[O-])cc3[N+](=O)[O-])C1=O)C2(C)C (stereo not given) | 78.1% | 87.1% | 83.6% | 100% | 45.1% | 79.7% | 36.2% | 77.9% | 96.4% | 91.4%
C=NNc1ccccc1 | 86.5% | 87.5% | 85.7% | 101% | 102% | 78.1% | 73.7% | 84.3% | 103% | 100%
COc1ccc(-c2nnc(SCC(=O)Nc3ccc(/C(C)=N\O)cc3)n2-c2ccccc2)cc1OC | 68.8% | 81.9% | 75.7% | -26.4% (active) | 102% | -8.56% (active) | 35.3% | 70.7% | 64.5% | 99.1%
Cc1ncc(C(=O)Nc2ccc(CN3CCN(C)CC3)c(C(F)(F)F)c2)cc1C#Cc1cnc(N)c2cnccc12 | 9.05% (active) | 12.1% | 14.8% | -21.8% (active) | -53.9% (active) | 34.2% | -0.528% (active) | 13.3% | 14% | -27% (active)
NC(=O)OCCn1cc(-c2nc(-c3c[nH]c4ncccc34)cs2)c2ccccc21 | 63.3% | 53% | 65.9% | 39.2% | 17.8% | 49.1% | 5.49% (active) | 36.9% | 42.9% | 4.32% (active)
Cc1ccccc1CNc1c2ccccc2nc2ccccc12 | 23.4% | 31.5% | 29% | 28.1% | 6.94% (active) | -1.03% (active) | 50% | 19.7% | 24.3% | -18.5% (active)
O=C(CN1C(=O)NC2NC(=O)NC21)N/N=C/c1ccc(Cl)cc1Cl (stereo not given) | 102% | 95.6% | 104% | 114% | 105% | 125% | 93.3% | 110% | 96.6% | 125%
CCOC(=O)c1c(C)nn(CC(O)c2ccccc2)c1NC(=O)Nc1cccc(F)c1 (stereo not given) | 97% | 85.4% | 88.8% | 91.2% | 93.6% | 71.8% | 81.8% | 87% | 88.7% | 102%
Cc1nn(-c2ccccc2)c(N2CCCCC2)c1/C=N/NC(=O)Cn1c(=O)sc2ccccc21 | 82.6% | 92.8% | 76.3% | 77.3% | 81.5% | 65.6% | 64.9% | 66% | 97.2% | 88.2%
NC(=O)c1c(NC(=O)c2ccc(Cl)cc2)sc2c1CCC(=O)C2 | 51.6% | 97.8% | 94% | 106% | 100% | 77.4% | 7.79% (active) | 98.5% | 94.3% | 75.9%
CCOC(=O)C1=C(C)N=C2SC=C(c3ccccc3)N2[C@H]1c1cn[nH]c1-c1ccc(Cl)cc1 | 51.2% | 66.4% | 78.7% | 63% | 43.3% | -1.56% (active) | -56.8% (active) | 56.4% | 49.6% | 57.1%
CC1=CCC[C@@H]2C1(C)CC[C@H](C)[C@@]2(C)CC1=CC(=O)C(SC(C)(C)C)=CC1=O (stereo not given in full) | 81.2% | 84.7% | 87.6% | 97.8% | 83.5% | 75.2% | 62.9% | 73.3% | 82.4% | 100%
O=C1/C(=C/c2ccc(C(F)(F)F)cc2)COc2ccc(O)c(O)c21 | 38% | 81.1% | 50.2% | -36.7% (active) | 25.8% | -13.7% (active) | -50.3% (active) | 54.2% | -78.6% (active) | 12.3%
Fc1ccc(CNc2c3ccccc3nc3ccccc23)cc1 | 31.6% | 51.8% | 38.5% | 43% | 8.85% (active) | 17.2% | 52.4% | 23.7% | 27.6% | 7.53% (active)
N#CCC1=NC(c2cccs2)=Nc2ccccc2S1 | 94.6% | 82.4% | 101% | 89.6% | 97.7% | 71.7% | 57.4% | 96% | 98.6% | 107%
Cc1ccc(Nc2nc(-c3ccc(F)cc3)c(C#N)c(=O)n2C)cc1 | 66.7% | 64% | 74.8% | 50.9% | 84.5% | 0.0271% (active) | 49.7% | 61.7% | 67.5% | 66.8%
CC(C)c1ccc(-n2c(=S)[nH]c3sc4c(c3c2=O)CCC(=O)C4)cc1 | 36.2% | 84.9% | 78% | 33.9% | 30.3% | -6.71% (active) | 6.26% (active) | 71.1% | 102% | 92.7%
